# Unmarked numbers belong to inactive results. Records with an inconclusive call do not appear. Where a call stands in place of a potency, no number is given. Activity calls are given as the source filed them. Unless noted, calls come from the whole dose curve; as a rule, active = well fitted curve in the direction sought with a large enough effect in the repeat runs; inconclusive = weak or mixed curves; inactive = no such curve, though single readings can be large; an effect the other way counts as inactive or inconclusive.
# Assays:
# [1] = molecular target: Thyrotropin receptor (Homo sapiens) (UniProt P16473); assay: qHTS assay to identify small molecule agonists of the thyroid stimulating hormone receptor (TSHR) signaling pathway (AID 1224843; calls by dose curve; note: nearly all actives have a fitted effect of over 45% in size)
# Chain of Thyrotropin receptor (Homo sapiens) (P16473 whole entry, looked up): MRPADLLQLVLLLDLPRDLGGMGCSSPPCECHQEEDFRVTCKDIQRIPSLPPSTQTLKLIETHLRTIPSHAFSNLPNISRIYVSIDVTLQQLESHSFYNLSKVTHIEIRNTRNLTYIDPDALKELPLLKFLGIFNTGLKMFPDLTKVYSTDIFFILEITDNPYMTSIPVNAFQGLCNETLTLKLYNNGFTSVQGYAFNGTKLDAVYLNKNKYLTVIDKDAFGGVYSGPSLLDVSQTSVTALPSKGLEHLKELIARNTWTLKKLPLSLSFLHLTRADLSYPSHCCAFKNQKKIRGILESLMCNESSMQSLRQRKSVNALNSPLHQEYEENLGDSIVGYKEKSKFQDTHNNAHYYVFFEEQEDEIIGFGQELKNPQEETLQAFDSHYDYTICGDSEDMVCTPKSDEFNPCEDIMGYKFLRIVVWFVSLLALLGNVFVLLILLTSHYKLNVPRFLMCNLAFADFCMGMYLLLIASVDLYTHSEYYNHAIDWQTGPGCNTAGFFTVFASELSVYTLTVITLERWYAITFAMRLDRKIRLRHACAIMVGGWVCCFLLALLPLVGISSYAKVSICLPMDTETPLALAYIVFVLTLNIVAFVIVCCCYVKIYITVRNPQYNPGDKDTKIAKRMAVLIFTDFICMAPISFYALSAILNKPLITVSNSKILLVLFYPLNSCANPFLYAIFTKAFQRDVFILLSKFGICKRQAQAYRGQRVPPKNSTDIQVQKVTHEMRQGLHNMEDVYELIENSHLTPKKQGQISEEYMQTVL
# In short: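 A cell-based cAMP HTRF format was run in TSHR-transfected HEK293 cells, 800 per well. Treatment: 30 min, room temperature. Detection: 1 h with labelled cAMP and anti-cAMP cryptate. Concentration-response over 15 points, three replicates.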
# [2] = qHTS assay to identify small molecule agonists of the hypoxia (HIF-1) signaling pathway - cell viability counter screen (AID 1224844; calls by dose curve; note: nearly all actives have a fitted effect of over 50% in size)
# In short: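 Same wells as the HIF-1 reporter screen; ME-180 cells carrying HRE-bla, 17 hr treatment at 37C; CellTiter-Glo luminescence read after 30 min at room temperature.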
# [3] = qHTS assay to identify small molecule agonists of H2AX (AID 1224845; active = well fitted activation curve with a large enough effect in the signal ratio in the repeat runs, not every such curve was filed as active; the % refers to the signal ratio)
# In short: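 Phospho-H2AX Ser139 measured by HTRF (ex 320 nm; em 665 and 620 nm) after 24 hr antibody incubation. Compounds, 15 concentrations, 0.76% DMSO, were applied to CHO-K1 cells for 3hr at 37C before lysis.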
# [4] = qHTS assay to identify small molecule agonists of H2AX - cell viability counter screen (AID 1224847; calls by dose curve; note: top concentration of the series differs between compounds; nearly all actives have a fitted effect of over 30% in size)
# In short: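 Compounds tested at 15 concentrations were incubated 3 hr at 37C with wild-type CHO-K1 cells; cellular ATP-based luminescence (CellTiter-Glo) indicated viability.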
# [5] = qHTS assay to identify small molecule antagonists of the estrogen related receptor (ERR) signaling pathway from Tox21 library (AID 1224848); note: nearly all actives have a fitted effect of over 50% in size
# In short: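 ERR cell line, 2,000 cells/well. 6 h settle, then compound (DMSO) added; 18 h at 37 C; ONE-Glo luminescence after 30 min RT.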
# [6] = qHTS assay to identify small molecule agonists of the estrogen related receptor (ERR) signaling pathway from Tox21 library (AID 1224849; calls by dose curve; note: nearly all actives have a fitted effect of over 15% in size); conditions: ERR reporter cell line, ONE-Glo luciferase, 18 h; at 92.4 µM (top of the series) unless noted
# In short: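 Reporter cells (ERR, NTP source) treated with Tox21 10K compounds 18 h, 37 C. Readout: ONE-Glo luminescence, 30 min RT.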
# [7] = qHTS RealTime-Glo MT Cell Viability Assay in HepG2 cells - 24 hour (AID 1224867); note: nearly all actives have a fitted effect of over 50% in size
# In short: (§1)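 Cell number in HepG2 cultures estimated from NanoLuc luminescence generated by metabolic reduction of a prosubstrate by living cells. The homogeneous, nonlytic format allowed repeated reads at 0, 8, 16, 24, 32 and 40 h of compound exposure.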
# [8] = qHTS RealTime-Glo MT Cell Viability Assay in HEK293 cells - 32 hour (AID 1224868); note: top concentration of the series differs between compounds; nearly all actives have a fitted effect of over 50% in size
# In short: (§2)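 Homogeneous bioluminescent viability format in HEK293 cells (600 cells/well). Following 5 h at 37 C/5% CO2, 23 nL compound was pintooled; the signal was measured repeatedly during 40 h incubation.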
# [9] = A CellTox Green Cytotoxicity Assay to monitor cytotoxicity in HEK293 cells - 0 hour (AID 1224869); note: nearly all actives have a fitted effect of over 50% in size
# In short: (§3)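 Homogeneous no-lysis format: HEK293 cell suspension mixed with CellTox Green reagent, seeded, incubated 5 h at 37 C/5% CO2, then dosed by pintool with compound in DMSO.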
# [10] = qHTS RealTime-Glo MT Cell Viability Assay in HepG2 cells - 40 hour (AID 1224870); note: nearly all actives have a fitted effect of over 50% in size
# In short: (§4)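 Real-time viability: cells seeded at 600 per well together with NanoLuc and cell-permeant prosubstrate, compounds added after 5 h incubation. Luminescence tracked at 0, 8, 16, 24, 32 and 40 h of exposure.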
# [11] = A CellTox Green Cytotoxicity Assay to monitor cytotoxicity in HEK293 cells - 40 hour (AID 1224871); note: nearly all actives have a fitted effect of over 45% in size
# In short: as §3
# [12] = qHTS RealTime-Glo MT Cell Viability Assay in HEK293 cells - 16 hour (AID 1224872)
# In short: as §2
# [13] = qHTS RealTime-Glo MT Cell Viability Assay in HepG2 cells - 8 hour (AID 1224873); note: nearly all actives have a fitted effect of over 55% in size
# In short: as §4
# [14] = qHTS RealTime-Glo MT Cell Viability Assay in HEK293 cells - 40 hour (AID 1224874); conditions: RealTime-Glo luminescence; max response: hits give low values; note: nearly all actives have a fitted effect of over 50% in size
# In short: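 Measured as luminescence from the same continuously cultured HEK293 wells at successive time points (0, 8, 16, 24, 32, 40 h) after compound addition. Reagent present from seeding; dosing at 5 h; incubation 37 C.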
# [15] = A CellTox Green Cytotoxicity Assay to monitor cytotoxicity in HEK293 cells - 24 hour (AID 1224875); note: nearly all actives have a fitted effect of over 45% in size
# In short: as §3
# [16] = A CellTox Green Cytotoxicity Assay to monitor cytotoxicity in HepG2 cells - 16 hour (AID 1224876); note: nearly all actives have a fitted effect of over 45% in size
# In short: (§5)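 Fluorescent DNA-binding dye, 600 HepG2 cells/well, 5 h preincubation then compound in DMSO; same plates read at 0–40 h, 37 C.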
# [17] = qHTS RealTime-Glo MT Cell Viability Assay in HepG2 cells - 32 hour (AID 1224877); note: nearly all actives have a fitted effect of over 55% in size
# In short: as §1
# [18] = A CellTox Green Cytotoxicity Assay to monitor cytotoxicity in HepG2 cells - 24 hour (AID 1224878); note: nearly all actives have a fitted effect of over 45% in size
# In short: as §5
# [19] = A CellTox Green Cytotoxicity Assay to monitor cytotoxicity in HepG2 cells - 40 hour (AID 1224879); note: nearly all actives have a fitted effect of over 40% in size; note: potency is the fitted concentration of half-maximal effect
# In short: as §5
# [20] = qHTS assay to identify small molecule agonists of the hypoxia (HIF-1) signaling pathway (AID 1224846; active = well fitted activation curve with a large enough effect in the signal ratio in the repeat runs, not every such curve was filed as active; the % refers to the signal ratio)
# In short: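 In ME-180 cells bearing an HRE-bla construct, 17 h treatment with DMSO-dissolved compounds at 37C was followed by CCF4-AM loading to quantify reporter induction.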
structure (smiles),measurement,setting,value
OCCN(CCO)CCN(CCO)CCO,Potency,[1],inactive
same,Potency,[2],inactive
same,Potency,[3],inactive
same,Potency,[4],inactive
same,Potency,[5],inactive
same,"activity change, positive = activation",[6],-1.05%
same,Potency,[7],inactive
same,Potency,[8],inactive
same,Potency,[9],inactive
same,Potency,[10],inactive
same,Potency,[11],inactive
same,Potency,[12],inactive
same,outcome,[13],inactive
same,max response,[14],-1.3%
same,Potency,[15],inactive
same,Potency,[16],inactive
same,Potency,[17],inactive
same,Potency,[18],inactive
same,Potency,[19],inactive
CN1C(=O)CC(c2ccccc2)C1=O (stereo not drawn),Potency,[1],inactive
same,Potency,[2],inactive
same,Potency,[3],inactive
same,Potency,[4],inactive
same,Potency,[7],inactive
same,Potency,[8],inactive
same,Potency,[9],inactive
same,Potency,[10],inactive
same,Potency,[11],inactive
same,Potency,[12],inactive
same,outcome,[13],inactive
same,max response,[14],11.9%
same,Potency,[15],inactive
same,Potency,[16],inactive
same,Potency,[17],inactive
same,Potency,[18],inactive
same,Potency,[19],inactive
C1CSCCS1,Potency,[1],inactive
same,Potency,[2],inactive
same,Potency,[3],inactive
same,Potency,[4],inactive
same,Potency,[5],inactive
same,"activity change, positive = activation",[6],3.63%
same,Potency,[7],inactive
same,Potency,[8],inactive
same,Potency,[9],inactive
same,Potency,[10],inactive
same,Potency,[11],inactive
same,Potency,[12],inactive
same,outcome,[13],inactive
same,max response,[14],-4.02%
same,Potency,[15],inactive
same,Potency,[16],inactive
same,Potency,[17],inactive
same,Potency,[18],inactive
same,Potency,[19],inactive
O=C(O)C(=O)Cc1c[nH]c2ccccc12,Potency,[1],inactive
same,Potency,[2],inactive
same,Potency,[3],inactive
same,outcome,[20],inactive
same,Potency,[4],inactive
same,Potency,[7],inactive
same,Potency,[8],inactive
same,Potency,[10],inactive
same,Potency,[11],inactive
same,outcome,[13],inactive
same,max response,[14],2.14%
same,Potency,[15],inactive
same,Potency,[16],inactive
same,Potency,[17],inactive
same,Potency,[18],inactive
same,Potency,[19],inactive
CC(CNC1CCCCC1)OC(=O)c1ccccc1 (stereo not drawn),Potency,[1],inactive
same,Potency,[2],inactive
same,Potency,[3],inactive
same,Potency,[4],inactive
same,Potency,[5],inactive
same,Potency,[7],inactive
same,Potency,[8],inactive
same,Potency,[10],inactive
same,Potency,[11],inactive
same,Potency,[12],inactive
same,outcome,[13],inactive
same,max response,[14],-9.26%
same,Potency,[15],inactive
same,Potency,[16],inactive
same,Potency,[17],inactive
same,Potency,[18],inactive
same,Potency,[19],inactive
CN1CCN(C2=Nc3ccccc3Oc3ccc(Cl)cc32)CC1,Potency,[1],inactive
same,Potency,[2],inactive
same,Potency,[3],inactive
same,Potency,[4],inactive
same,"activity change, positive = activation",[6],-21.9% [at 42.5 µM]
same,Potency,[7],inactive
same,Potency,[8],inactive
same,Potency,[10],inactive
same,Potency,[11],inactive
same,Potency,[12],inactive
same,outcome,[13],inactive
same,max response,[14],-25.8%
same,Potency,[15],inactive
same,Potency,[16],inactive
same,Potency,[17],inactive
same,Potency,[19],19 µM (active)
CCC(=O)O[C@]1(C(=O)SCF)[C@H](C)C[C@H]2[C@@H]3C[C@H](F)C4=CC(=O)C=C[C@]4(C)[C@@]3(F)[C@@H](O)C[C@@]21C,Potency,[1],inactive
same,Potency,[2],inactive
same,Potency,[3],inactive
same,Potency,[4],inactive
same,Potency,[5],inactive
same,"activity change, positive = activation",[6],-0.0041% [at 42.5 µM]
same,Potency,[7],inactive
same,Potency,[8],inactive
same,Potency,[9],inactive
same,Potency,[10],inactive
same,Potency,[11],inactive
same,Potency,[12],inactive
same,outcome,[13],inactive
same,max response,[14],2.57%
same,Potency,[15],inactive
same,Potency,[16],inactive
same,Potency,[17],inactive
same,Potency,[19],inactive
C[C@@H]1CN(c2c(F)c(F)c3c(=O)c(C(=O)O)cn(C4CC4)c3c2F)C[C@H](C)N1,activation,[1],-4.01% [at 19 µM]
same,"activity change, negative = cytotoxicity",[2],2.14% [at 15.8 µM]
same,activation (H2AX phosphorylation),[3],-0.115% [at 31.6 µM]
same,"activity change, negative = cytotoxicity",[4],5.9% [at 31.6 µM]
same,"activity, negative = inhibition",[5],2.94% [at 19 µM]
same,"activity change, positive = activation",[6],1.67% [at 19 µM] (active)
same,"activity change, negative = cytotoxicity",[7],0.621% [at 15.8 µM]
same,"activity change, negative = cytotoxic",[8],11.6% [at 15.8 µM]
same,cytotoxicity,[9],5.43% [at 15.8 µM]
same,"activity change, negative = cytotoxic",[10],1.26% [at 15.8 µM]
same,cytotoxicity increase,[11],-4.55% [at 15.8 µM]
same,"activity change, negative = cytotoxicity",[12],0.662% [at 15.8 µM]
same,"viability change, negative = cytotoxic",[13],-4.32% [at 15.8 µM]
same,max response,[14],10.3%
same,activity change,[15],"0.295% [at 15.8 µM, hits give high values]"
same,cytotoxicity increase,[16],-10.9% [at 15.8 µM]
same,"activity change, negative = cytotoxic",[17],0.371% [at 15.8 µM]
same,cytotoxicity increase,[19],-9.16% [at 15.8 µM]
O=C(CCCl)NCc1ccccc1,Potency,[1],inactive
same,Potency,[2],inactive
same,Potency,[3],inactive
same,Potency,[4],inactive
same,Potency,[5],inactive
same,"activity change, positive = activation",[6],5.97% [at 42.5 µM]
same,Potency,[7],inactive
same,Potency,[8],inactive
same,Potency,[9],inactive
same,Potency,[11],inactive
same,Potency,[12],inactive
same,outcome,[13],inactive
same,max response,[14],-3.01%
same,Potency,[15],inactive
same,Potency,[16],inactive
same,Potency,[17],inactive
same,Potency,[18],inactive
same,Potency,[19],inactive
CN1[C@@H]2CC[C@H]1CC(OC(=O)c1c[nH]c3ccccc13)C2 (stereo partly drawn),Potency,[1],inactive
same,Potency,[2],inactive
same,Potency,[3],inactive
same,Potency,[4],inactive
same,Potency,[7],inactive
same,Potency,[8],inactive
same,Potency,[9],inactive
same,Potency,[10],inactive
same,Potency,[11],inactive
same,Potency,[12],inactive
same,outcome,[13],inactive
same,max response,[14],4.75%
same,Potency,[15],inactive
same,Potency,[16],inactive
same,Potency,[17],inactive
same,Potency,[18],inactive
same,Potency,[19],inactive
Oc1ccccc1C=NCc1ccccc1,Potency,[1],inactive
same,Potency,[2],inactive
same,Potency,[3],inactive
same,Potency,[4],inactive
same,Potency,[7],inactive
same,Potency,[8],inactive
same,Potency,[9],inactive
same,Potency,[10],inactive
same,Potency,[11],inactive
same,Potency,[12],inactive
same,outcome,[13],inactive
same,max response,[14],1.18%
same,Potency,[15],inactive
same,Potency,[16],inactive
same,Potency,[17],inactive
same,Potency,[18],inactive
same,Potency,[19],inactive
CCN[C@H]1CN(CCCOC)S(=O)(=O)c2sc(S(N)(=O)=O)cc21,Potency,[1],inactive
same,Potency,[2],inactive
same,Potency,[3],inactive
same,Potency,[4],inactive
same,Potency,[7],inactive
same,Potency,[8],inactive
same,Potency,[9],inactive
same,Potency,[10],inactive
same,Potency,[11],inactive
same,Potency,[12],inactive
same,outcome,[13],inactive
same,max response,[14],-0.402%
same,Potency,[15],inactive
same,Potency,[16],inactive
same,Potency,[17],inactive
same,Potency,[18],inactive
same,Potency,[19],inactive
COc1ccccc1OCC(O)COC(N)=O (stereo not drawn),Potency,[1],inactive
same,Potency,[2],inactive
same,Potency,[3],inactive
same,Potency,[4],inactive
same,Potency,[5],inactive
same,"activity change, positive = activation",[6],6.93% [at 42.5 µM]
same,Potency,[7],inactive
same,Potency,[8],inactive
same,Potency,[9],inactive
same,Potency,[10],inactive
same,Potency,[11],inactive
same,Potency,[12],inactive
same,outcome,[13],inactive
same,max response,[14],12.1%
same,Potency,[15],inactive
same,Potency,[16],inactive
same,Potency,[17],inactive
same,Potency,[18],inactive
same,Potency,[19],inactive

# Source: PubChem BioAssay (Tox21)
